# Results published in PubChem BioAssay (NCI).
# This is part of a sample that, as a whole, favours compounds with a hit. Of some 83,000 tested, about 20% had one in any assay.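 Compound tested at a single concentration for 48 hours in 96-well plates; a percent growth value below 10 was scored as active.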 Values without a mark were called inactive. Activity calls are given as the source filed them.
# Test system: HL-60(TB) leukemia
# Test: NCI-60 one-dose screen, 48 h (100 = growth as untreated, 0 = no growth, -100 = all killed)
# Settings: 10 µM unless noted
row,Structure (SMILES),growth
1,CC1(C)CC[C@]2(C(=O)N3CCCNCC3)CC[C@]3(C)C(=CC[C@@H]4[C@@]5(C)CCC(=O)C(C)(C)[C@@H]5CC[C@]43C)[C@H]2C1,104%
2,CCC1=Cc2cc(OC)ccc2OC12C=Cc1cc(OC)ccc1O2 (stereo not given),-1.93% (active)
3,NS(=O)(=O)c1ccc(Nc2nc(Nc3ccccc3)nc(N3N=C(c4ccc(Cl)cc4)CC3c3ccc(Cl)cc3)n2)cc1 (stereo not given),25.6%
4,O=C1CCC(N2C(=O)c3ccc(NS(=O)(=O)c4ccccc4OC(F)(F)F)cc3C2=O)C(=O)N1 (stereo not given),-20.1% (active)
5,COc1ccc2sc(NC(=O)CCCCCCNC(=O)C(O)(O)C(F)(F)F)nc2c1,11.8%
6,CC1(C)CC[C@]2(C(=O)O)CC[C@]3(C)C(=CCC4[C@@]5(C)C[C@@H](O)[C@@H]6OC(c7ccccc7O)OC[C@@]6(C)C5CC[C@]43C)C2C1 (stereo not given in full),38%
7,Oc1ccc(CSc2nnc(-c3ccncc3)o2)c2cccnc12,8.26% (active)
8,CCOC(=O)Nc1ccc(-c2nc(-c3cccc(O)c3)c(-c3ccnc(Br)c3)[nH]2)cc1,-11.1% (active)
9,Nc1c(C(=O)c2ccc(Br)cc2)oc2nc(-c3cnccn3)cc(-c3cccs3)c12,100%
10,COc1ccc(N/N=C/c2c(-c3ccc(S(C)(=O)=O)cc3)nc3ccccn23)cc1,39.4%
11,COC(=O)C1CN(S(=O)(=O)/N=C2\NC(=O)NC2=C(Cl)Cl)C1,101%
12,O=C1CCCC2=C1C(c1c[nH]c3ccc(Br)cc13)Cc1cc(Br)ccc1N2 (stereo not given),12.9%
13,Cc1ccc(NC(=O)c2ccc(CN3CCN(C)CC3)c(C(F)(F)F)c2)cc1Oc1ccc(-c2[nH]nc3ncnc(N)c23)cc1,113%
14,COc1ccccc1/C=C1\Oc2ccc(O)c(O)c2C1=O,76.1%
15,Cc1nc2ncc(-c3ccc4ncnc(NCc5ccccc5)c4c3)cc2[nH]1,109%
